Test results from PubChem BioAssay (EPA / NIEHS).
Inconclusive results are not listed. The source made the active and inactive calls. How the source made its calls, unless noted: active means hit-call score of the fitted dose curve at least 0.9, where 1 is the maximum; inconclusive means response in the unintended direction; inactive means score below 0.9.

Columns and labels:
[1] = Tanguay_ZF_120hpf_BRAI_legacy: (Legacy) Oregon State University Tanguay Lab 120 Hour Post-fertilization zebrafish Assay for Brain Malformation (AID 2283641)
Procedure, shortened: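 Tropical 5D wild-type zebrafish embryos were exposed statically in sealed, foil-covered plates at 28C until 120 hpf, with 0.64% (vol/vol) final DMSO. Brain malformation was scored present/absent by brightfield microscopy, relative to DMSO baseline.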

[2] = Tanguay_ZF_120hpf_SOMI_legacy: (Legacy) Oregon State University Tanguay Lab 120 Hour Post-fertilization zebrafish Assay for Somite Malformation (AID 2283647)
Procedure, shortened: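 Tropical 5D wild-type zebrafish embryos, dechorionated with pronase at 4 hpf, were placed singly at 6 hpf and statically exposed until 120 hpf at 28C in 0.64% DMSO. Somite malformation was scored present/absent by brightfield microscopy versus DMSO.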

[3] = Tanguay_ZF_120hpf_PFIN_legacy: (Legacy) Oregon State University Tanguay Lab 120 Hour Post-fertilization zebrafish Assay for Pectoral Fin Malformation (AID 2283648);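 further: each larva judged yes or no for fin defect by brightfield with dead larvae skipped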
Procedure, shortened: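 Tropical 5D wild-type embryos, dechorionated with pronase at 4 hpf, were placed singly in wells at 6 hpf and statically exposed until 120 hpf at 28C, sealed and dark, with 0.64% (vol/vol) final DMSO; pectoral fin malformation scored present/absent.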

[4] = Tanguay_ZF_120hpf_CFIN_legacy: (Legacy) Oregon State University Tanguay Lab 120 Hour Post-fertilization zebrafish Assay for Caudal Fin Malformation (AID 2283649)
Procedure, shortened: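 Tropical 5D wild-type embryos, dechorionated with pronase at 4 hpf, were placed singly in wells at 6 hpf and statically exposed to compound at 28C until 120 hpf (0.64% DMSO). Caudal fin malformation was scored present/absent by brightfield microscopy.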

[5] = Tanguay_ZF_120hpf_PIG_legacy: (Legacy) Oregon State University Tanguay Lab 120 Hour Post-fertilization zebrafish Assay for Pigmentation Malformation (AID 2283650)
Procedure, shortened: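 Tropical 5D wild-type zebrafish embryos, dechorionated with pronase at 4 hpf, were exposed singly from 6 hpf to 120 hpf statically at 28C in sealed, dark plates with 0.64% DMSO; pigmentation scored present/absent by brightfield microscopy, fitted against DMSO.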

[6] = Tanguay_ZF_120hpf_CIRC_legacy: (Legacy) Oregon State University Tanguay Lab 120 Hour Post-fertilization zebrafish Assay for Circulatory Malformation (AID 2283651)
Procedure, shortened: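 Read-out: presence or absence of circulatory malformation at 120 hpf, scored by brightfield microscopy, fitted in the gain-of-signal direction against DMSO baseline. Wild-type 5D larvae were exposed from 6 hpf after enzymatic chorion removal.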

[7] = Tanguay_ZF_120hpf_SWIM_legacy: (Legacy) Oregon State University Tanguay Lab 120 Hour Post-fertilization zebrafish Assay for Swim Bladder Malformation (AID 2283654);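 further: swim bladder malformation in each larva scored yes or no under brightfield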
Procedure, shortened: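 Dechorionated Tropical 5D wild-type embryos, placed singly from 6 hpf, were statically exposed at 28C to 120 hpf with 0.64% DMSO final; swim bladder malformation was scored present/absent by brightfield microscopy, gain of signal relative to DMSO controls.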

[8] = Tanguay_ZF_120hpf_TRUN_legacy: (Legacy) Oregon State University Tanguay Lab 120 Hour Post-fertilization zebrafish Assay for Truncated Body (AID 2283655)
Procedure, shortened: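 Tropical 5D wild-type embryos, dechorionated with pronase at 4 hpf, were placed singly in wells at 6 hpf and statically exposed at 28C until 120 hpf, final DMSO 0.64%. Truncated body was scored present/absent by brightfield microscopy.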

[9] = Tanguay_ZF_120hpf_NC_legacy: (Legacy) Oregon State University Tanguay Lab 120 Hour Post-fertilization zebrafish Assay for Notochord and Tail Malformation (AID 2283656)
Procedure, shortened: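 Dechorionated Tropical 5D wild-type zebrafish embryos, one per well from 6 hpf, statically exposed to 120 hpf at 28C in 0.64% DMSO final. Notochord distortion scored present/absent by brightfield; dead embryos excluded.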

[10] = tested on: Thyroperoxidase (TPO), gene 54314; assay: CCTE_Simmons_AUR_rTPO: CCTE's Amplex UltraRed Assay for Thyroperoxidase (TPO) Inhibition, Simmons Lab (AID 2283662);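 on AC50: potency for loss of signal meaning inhibition of peroxidase activity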
Procedure, shortened: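 Endpoint is decreased Amplex UltraRed fluorescence after a 30-min, 37C reaction of rat thyroid microsomes with 300 uM H2O2. Eight test concentrations (5 nM–87.5 uM final) in 0.5% DMSO, three biological replicates each.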

[11] = CCTE_Simmons_CellTiterGLO_HEK293T: Viability Assessment in CCTE's Assays for Thyroperoxidase (TPO) Inhibition, Simmons Lab (AID 2283665);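 on AC50: cells exposed to compound for 24 h before readout; actives reduce ATP signal below DMSO vehicle meaning cytotoxicity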
Procedure, shortened: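 HEK293T, 10 000 cells/well, DMEM + 1% FBS; 8-pt titration 5 nM–87.5 uM [final], 0.5% DMSO; 24 hr, 37C, 5% CO2; CellTiter-Glo luminescence; n=3 biological replicates.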

[12] = Tanguay_ZF_120hpf_TR_legacy: (Legacy) Oregon State University Tanguay Lab 120 Hour Post-fertilization zebrafish Assay for Touch Response (AID 2283667)
Procedure, shortened: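 Tropical 5D wild-type zebrafish embryos were exposed statically in sealed, foil-covered plates at 28C until 120 hpf, with 0.64% (vol/vol) final DMSO. Touch response was scored as present or absent; embryos that died were not scored.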

[13] = CCTE_Padilla_ZF_144hpf_TERATOSCORE: (Legacy) CCTE's 144 Hour Post-fertilization zebrafish Assay Teratoscore, Padilla Lab (AID 2283679; active means hit-call score of the fitted dose curve at least 0.9, where 1 is the maximum; inactive means score below 0.9;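 on AC50: zebrafish embryos with chorions exposed by immersion from 6-8 hpf to 5 dpf with daily renewal; teratogenicity score from eye scoring of death hatching and malformations at 144 hpf; higher score means more developmental defects relative to DMSO baseline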)
Procedure, shortened: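 Larvae scored by eye at 144 hpf for death, hatching and malformations after a day in clean Hanks'. Before that, daily-renewed exposure at 80 uM (0.4% DMSO, 26C) from roughly 6-8 hpf through 5 dpf, 4 embryos per chemical.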

[14] = Tanguay_ZF_120hpf_PE_legacy: (Legacy) Oregon State University Tanguay Lab 120 Hour Post-fertilization zebrafish Assay for Pericardial Edema (AID 2283640);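 on AC50: potency for increased incidence of pericardial edema versus DMSO baseline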
Procedure, shortened: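 Tropical 5D wild-type zebrafish embryos were exposed statically to 120 hpf at 28C, sealed and foil-covered, in 0.64% DMSO final. Pericardial edema was scored present/absent by brightfield microscopy; dead embryos were not scored.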

[15] = read-out: solute carrier (SLC22A6), SLC22A6 (gene 9356); assay: LTEA_HepaRG_SLC22A6: Life Technologies and Expression Analysis (LTEA) Assay for solute carrier (SLC22A6) using HepaRG (AID 2283653; active means hit-call score of the fitted dose curve at least 0.9, where 1 is the maximum; inactive means score below 0.9); conditions: mRNA level, 48 h; actives raise or lower the signal
Procedure, shortened: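 Differentiated human HepaRG cells were exposed for 48 h in serum-free induction medium to eight concentrations (top 100 uM, half-log steps, 0.5% DMSO), in duplicate. SLC22A6 mRNA was quantified by qRT-PCR, normalised to ACTB, GAPDH and POLR2A, and fitted bidirectionally against DMSO.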

[16] = read-out: solute carrier (SLC10A1), SLC10A1 (gene 6554); assay: LTEA_HepaRG_SLC10A1: Life Technologies and Expression Analysis (LTEA) Assay for solute carrier (SLC10A1) using HepaRG (AID 2283657; active means hit-call score of the fitted dose curve at least 0.9, where 1 is the maximum; inactive means score below 0.9); conditions: mRNA level, 48 h; actives raise or lower the signal
Procedure, shortened: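 Differentiated HepaRG cells were plated 48 h, then exposed in serum-free induction medium for 48 h to 8 concentrations (top 100 uM, half-log steps, 0.5% DMSO). SLC10A1 mRNA was quantified by qRT-PCR normalized to ACTB, GAPDH, POLR2A; bidirectional fit versus DMSO.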

[17] = read-out: matrix metalloproteinase-1 (MMP1), MMP1 (gene 4312); assay: LTEA_HepaRG_MMP1: Life Technologies and Expression Analysis (LTEA) Assay for matrix metalloproteinase-1 (MMP1) using HepaRG (AID 2283658; active means hit-call score of the fitted dose curve at least 0.9, where 1 is the maximum; inactive means score below 0.9); conditions: mRNA level, 48 h; actives raise or lower the signal
Procedure, shortened: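 Differentiated HepaRG cells, plated 48 h then switched to serum-free induction medium, were exposed in duplicate for 48 h to eight half-log concentrations up to 100 uM in 0.5% DMSO; MMP1 mRNA measured by qRT-PCR, normalized to ACTB, GAPDH, POLR2A.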

[18] = read-out: Cytochrome P450 (CYP24A1_1), CYP24A1 (gene 1591); assay: LTEA_HepaRG_CYP24A1_1: Life Technologies and Expression Analysis (LTEA) Assay for Cytochrome P450 (CYP24A1_1) using HepaRG (AID 2283671; active means hit-call score of the fitted dose curve at least 0.9, where 1 is the maximum; inactive means score below 0.9); conditions: mRNA level, 48 h; actives raise or lower the signal
Procedure, shortened: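 HepaRG, 48 h exposure, 8-pt half-log series from 100 uM in 0.5% DMSO, duplicates. Readout: TaqMan qRT-PCR of CYP24A1 mRNA, housekeeping-normalized (ACTB/GAPDH/POLR2A). Bidirectional curve fit vs DMSO baseline.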

[19] = STM_H9_OrnithineISnorm_perc: Stemina devTOX quickPredict H9 human embryonic stem cell (hESC)-based Assay for Ornithine (ORN) Metabolite Biomarker, Normalized (AID 2283712; active means hit-call score of the fitted dose curve at least 0.9, where 1 is the maximum; inactive means score below 0.9;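 further: ornithine released into spent medium during last day measured by mass spectrometry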)
Procedure, shortened: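 H9 human embryonic stem cells kept pluripotent receive test chemical over 72 h, refreshed daily by media exchange. Media from the closing 24 h is deproteinized and analysed by UPLC-HRMS on an amide column; ornithine signal is scaled to labelled standard and vehicle.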

[20] = read-out: kallikrein-3 (KLK3), KLK3 (gene 354); assay: LTEA_HepaRG_KLK3: Life Technologies and Expression Analysis (LTEA) Assay for kallikrein-3 (KLK3) using HepaRG (AID 2283652; active means hit-call score of the fitted dose curve at least 0.9, where 1 is the maximum; inactive means score below 0.9); conditions: mRNA level, 48 h; actives raise or lower the signal
Procedure, shortened: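 Differentiated human HepaRG cells in serum-free induction medium exposed 48 h in duplicate, eight-point half-log series from 100 uM in 0.5% DMSO. KLK3 mRNA by qRT-PCR, normalised to ACTB, GAPDH, POLR2A; bidirectional fit versus DMSO.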

Measured: AC50

NS(=O)(=O)c1cc2c(cc1Cl)NCNS2(=O)=O
inactive: [1] | [2] | [3] | [4] | [5] | [6] | [7] | [8] | [9]

C[C@]12C=CC(=O)C=C1CC[C@@H]1[C@@H]2C(=O)C[C@@]2(C)[C@H]1CC[C@]2(O)C(=O)CO
inactive: [1] | [2] | [3] | [4] | [7] | [9] | [10] | [11] | [12] | [13]

COc1ccc(C)cc1N
inactive: [1] | [2] | [3] | [4] | [5] | [6] | [7] | [8] | [11] | [12]
active: [10] 1.23 µM

Cc1ccc(N(C)C)cc1
inactive: [2] | [3] | [5] | [7] | [8] | [9] | [11]
active: [10] 11.3 µM

Oc1ccc2ccccc2c1N=Nc1ccccc1
inactive: [2] | [3] | [4] | [5] | [6] | [15] | [8] | [9] | [17] | [10] | [18] | [19]
active: [14] 35.2 µM | [7] 51.7 µM | [16] 4.88 µM | [11] 17 µM | [12] 25.4 µM | [13] 5.21 µM

Nc1ccc2c(c1)C(=O)c1ccccc1C2=O
inactive: [1] | [2] | [3] | [4] | [5] | [6] | [7] | [8] | [9]

Cc1ccc(Cl)cc1
inactive: [14] | [1] | [3] | [4] | [20] | [15] | [7] | [9] | [16] | [17] | [12] | [18]

CC(CO)OC(C)CO (configuration not stated) (tested in a mixture with another compound)
inactive: [14] | [3] | [4] | [5] | [7] | [8] | [9] | [12] | [19]

Cc1cccc(C)c1O
inactive: [14] | [1] | [3] | [5] | [7] | [8] | [9] | [11] | [12]
active: [10] 23.4 µM

CC=Cc1ccc(O)c(OC)c1
inactive: [14] | [3] | [4] | [5] | [7] | [9] | [11]
active: [10] 6.14 µM | [13] 53.8 µM

CNC(=O)[C@H]1O[C@@H](n2cnc3c(NCc4cc(Cl)ccc4OCc4cc(C)no4)ncnc32)[C@H](O)[C@@H]1N
inactive: [14] | [2] | [4] | [5] | [6] | [8] | [9] | [10] | [12]

Nc1ccccc1N
inactive: [2] | [3] | [4] | [5] | [6] | [9] | [11]
active: [14] 10.5 µM | [8] 10.9 µM | [10] 4.15 µM | [12] 77 µM | [13] 89.9 µM | [19] 7.65 µM
